# Measured values taken from PubChem BioAssay (EPA / NIEHS).
# The source made the active and inactive calls. How the source made its calls: active means hit-call score of the fitted dose curve at least 0.9, where 1 is the maximum; inactive means score below 0.9.
# Assay: CCTE_Shafer_MEA_acute_burst_number: CCTE's Neural Acute Assay for Single-Electrode Bursts, Shafer Lab (AID 2284013)
# Description: CCTE_Shafer_MEA_acute assay is conducted using Axion Biosystems 48 well microelectrode array (MEA) plates and Maestro recording system. Each well of the MEA plate contains a grid of 16 microelectrodes embedded in the culture surface. Electrically active cells, such as neurons, can be cultured over the electrodes, and electrical activity in these cells can be recorded extracellularly. The spontaneous firing of neurons is captured from each electrode on a microsecond timescale providing both temporally and spatially precise data. […] The CCTE_Shafer_MEA_acute assay uses primary cultures of rat cortical neurons. As these cultures mature over time, neural networks develop functional activity and form cohesive networks in which electrical activity can be highly coordinated. Baseline 40-minute recordings are made on days post-plating 13 or 15, followed by a secondary 40-minute recording after chemical exposure.CCTE_Shafer_MEA_acute_burst_number is a component of the CCTE_Shafer_MEA_acute assay. It measures the total number of single-electrode bursts (temporally-clustered groups of action potential firing) during a recording in a microelectrode array (MEA) using Axion Biosystems Maestro 768 channel amplifier with the AxIS adaptive spike detector. The recordings before and after chemical treatment are used to calculate a percent change in the burst number in each well.Data from the assay component CCTE_Shafer_MEA_acute_burst_number was analyzed into 1 assay endpoint. This assay endpoint, CCTE_Shafer_MEA_acute_burst_number, was analyzed in the negative analysis fitting direction relative to DMSO as the negative control and baseline of activity. Using a type of functional reporter, gain or loss-of-signal activity can be used to understand electrical activity.
# Spontaneous activity in the cortical cultures was recorded using an Axion Biosystems Maestro 768 channel amplifier and Axion Integrated Studios (AxIS) v1.8 (or later) software. The amplifier recorded from all channels simultaneously (gain = 1200 x; sampling rate = 12.5 kHz/channel): raw signals were filtered with a Butterworth band-pass filter (300-5000 Hz), which filters out slower local field potentials leaving only fast potentials, i.e., "spikes", arising from extracellular currents associated with action potentials (Pine 2006; Wheeler and Nam 2011). On-line spike detection of filtered signals was conducted with the AxIS adaptive spike detector, using a threshold of 8x the root mean squared (rms) noise on each channel. Any electrodes with rms noise levels greater than 5 uV were grounded (e.g., no data were recorded). Once grounded, an electrode was grounded for the duration of the experiment. All recordings were conducted at 37 C. Wells were deemed usable if on the day of the exposure >/= 10 electrodes were active (defined as >/= 5 spikes/min). On DIV 13 or 15, a minimum of three wells from one cortical culture preparation were treated with each compound (0.03-40 uM). Prior to recording baseline activity, each mwMEA plate was placed in the Maestro at 37 C and allowed to sit for 20 min while firing rates stabilized. Baseline activity (40 min) was recorded before the addition of each compound. An additional 40 min of spontaneous activity was recorded in the presence of each compound. Changes in network parameters relative to baseline were assessed following compound treatment.
SMILES,outcome,AC50
C=CCc1ccc(O)c(OC)c1,inactive,
Nc1nc(N)c2nc(CNc3ccc(C(=O)N[C@@H](CCC(=O)O)C(=O)O)cc3)cnc2n1,inactive,
NCC1(Cc2noc(=O)[nH]2)CCCCC1,inactive,
CC(C)(C)c1cc(O)c(C(C)(C)C)cc1O,inactive,
c1cc(-c2ccncc2)ccn1,inactive,
CNCc1cc(F)ccc1Oc1ccc(Cl)c(Cl)c1,,2240 nM (active)
C[Si]1(C)O[Si](C)(C)O[Si](C)(C)O[Si](C)(C)O1,inactive,
CCCCCCCCCCO,inactive,
CC(=O)Oc1ccccc1C(=O)O,inactive,
CCOC(=O)C(C)(C)Oc1ccc(Cl)cc1,inactive,
CN1CCCC1=O,inactive,
O=C(O)CCCCC(=O)O,inactive,
Clc1cc(Cl)c(Cl)cc1Cl,inactive,
Nc1ccc2c(c1)C(=O)c1ccccc1C2=O,inactive,
CCCCCCCCCCCCCCCCCC(=O)O,inactive,
COc1ccc2c(c1)c(CC(=O)O)c(C)n2C(=O)c1ccc(Cl)cc1,inactive,
C=CCOC(=O)c1ccccc1C(=O)OCC=C,inactive,
Cc1ccc2ncccc2c1,inactive,
Cc1ccc(C)c(O)c1C,inactive,
CCCc1cc(=O)[nH]c(=S)[nH]1,inactive,
CC(=O)C(C)=CC1C(C)=CCCC1(C)C (configuration not stated),inactive,
COc1ccc(S(=O)(=O)N2C(=O)[C@@](c3ccccc3OC)(N3C[C@H](O)C[C@H]3C(=O)N(C)C)c3cc(Cl)ccc32)c(OC)c1,inactive,
Cc1ccc(C(C)C)c(O)c1,inactive,
CN[C@H]1CC[C@@H](c2ccc(Cl)c(Cl)c2)c2ccc(S(N)(=O)=O)cc21,inactive,
NS(=O)(=O)c1cc2c(cc1Cl)NCNS2(=O)=O,inactive,
FC(F)(F)C(F)(F)C(F)(F)C(F)(F)C(F)(F)C(F)(F)CCI,inactive,
Nc1ccccc1N,inactive,
